The source of these data is PubChem BioAssay (NCATS).

Where “and” joins values, the source holds several entries; their conditions need not be identical. Identical values can stand only once. Inconclusive results are not listed. Calls of active or inactive are those of the source. Unless noted, calls follow the shape of the dose curve; as a rule, active = well fitted curve in the direction sought with a large enough effect; inconclusive = small, poorly fitted or top-dose-only effect, or another doubt; inactive = no such curve, though single readings can be large; an effect the other way counts as inactive or inconclusive. Peptide text beside a SMILES is read from it.

Assay [1] in a line: qHTS Assay for Lipid Storage Modulators (AID 1519; calls by dose curve; as to activity change, negative = inhibition: % is scaled to controls: 0 for no effect and ±100 for the full control effect). The note with it: Drosophila S3 cells, BODIPY lipid droplet/cell ratio, laser cytometry, cells loaded with oleic acid. In short, it runs like this: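 Cells seeded at 5,000 per well were treated with compounds over a concentration series and loaded with oleic acid (400 uM, as added). Lipid droplet fluorescence (488 nm excitation, 500-530 nm channel) was read by laser-scanning cytometry and normalized to 20 uM Triacsin C.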
A general note: In qHTS, concentration-response curves come from the screen itself.

Assay [2] deals with Alpha-galactosidase A (Homo sapiens) (UniProt P06280). As to the kind of experiment: Counterscreen for Glucocerebrosidase Inhibitors: qHTS Assay for Human alpha-Galactosidase at pH 4.5 (AID 992). Also: 0% is about no effect. Conditions: purified enzyme, fluorogenic substrate; series mostly up to 76.9 µM. An outline of the steps:
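Quantitative HTS: compounds tested from 0.7 nM up to 77 uM against 2 nM enzyme with 80 uM 4-MU alpha-D-galactopyranoside. The 20 min room-temperature reaction is stopped with 1M NaOH/1M glycine, pH 10.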
A general note: A counterscreen serves to expose hits that act by an unwanted route or on another target.

Assay [3] concerns the target alpha-glucosidase (Oryza sativa, rice) (UniProt Q653V4). The assay is described as follows: Counterscreen for Glucocerebrosidase Inhibitors: qHTS Assay for Rice alpha-Glucosidase at pH 5.0 (AID 997).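 Also: 0% = full activity with enzyme and -100% = basal without enzyme.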 The note with it: rice alpha-glucosidase enzyme activity; series mostly up to 76.9 µM. An outline of the steps:
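Rice alpha-glucosidase (4 nM final) with 400 uM 4-methylumbelliferyl-alpha-D-glucopyranoside in citrate buffer pH 5.0, 20 min at room temperature, stopped at pH 10; fluorescence 365/440 nm, compounds 0.7 nM–77 uM, AC50 from Hill fits.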

Assay [4] concerns the target DNA repair nuclease/redox regulator APEX1 (Homo sapiens) (UniProt P27695). As to the kind of experiment: qHTS Validation Assay for Inhibitors of the Human Apurinic/apyrimidinic Endonuclease 1 (APE1) (AID 1705;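 also: TAMRA fluorescence gain over two minutes as APE1 cuts a quenched THF abasic duplex; % is scaled to controls: 0 for no effect and ±100 for the full control effect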). The note with it: purified APE1 endonuclease activity, fluorescence, titration; series mostly up to 57.1 µM. In short, it runs like this: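 qHTS, 1536-well. APE1 + cpd 15 min RT → 50 nM TAMRA/BHQ-2 THF-abasic dsDNA substrate → kinetic fluorescence, 3 reads/60 s; delta(read3−read1) = reaction progress. No-enzyme buffer = negative control.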

The nature of assay [5]: Counterscreen for APE1 Inhibitors: Fluorescent Dye Displacement Validation Assay (AID 1707).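 Also: plate controls were ThO with dsDNA and no compound for no effect and ThO without dsDNA for full effect.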 Conditions: fluorescent dye displacement from DNA; series mostly up to 57.1 µM. In short, it runs like this:
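Compounds are scored by their ability to displace Thiazole Orange (250 nM) from a 50 nM TAMRA-tagged duplex bearing a tetrahydrofuran abasic site. Buffer is 50 mM Tris-HCl pH7.5, 50mM NaCl, 2 mM MgCl2, 0.01% Tween-20.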

Assay [6] concerns the target Endonuclease 4 (Escherichia coli (strain K12)) (UniProt P0A6C1). As to the kind of experiment: Counterscreen for APE1 Inhibitors: qHTS Validation Assay for Inhibitors of Endonuclease IV (AID 1708). Also: % is scaled to controls: 0 for no effect and ±100 for the full control effect. Conditions: E. coli endonuclease IV, DNA cleavage fluorescence; series mostly up to 57.1 µM. In short, it runs like this: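 2 nM enzyme was preincubated with compounds for 15 min at room temperature in 50 mM Tris-HCl pH 7.5, 50 mM NaCl, 2 mM MgCl2, 1 mM DTT, 0.01% Tween-20. 50 nM THF-abasic TAMRA/BHQ-2 duplex substrate started the reaction.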

A short description of assay [7]: qHTS for differential inhibitors of proliferation of Plasmodium falciparum line 7G8 (AID 1815).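 Also: parasite growth measured after three days of incubation.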 Also: potency is read from the fitted curve at half-maximal effect.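 As to activity change, negative = inhibition: plate controls were vehicle wells for no effect and reference inhibitor wells for full effect.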 Conditions: Plasmodium falciparum 7G8 proliferation inhibition; series mostly up to 28.7 µM.
A short description of assay [8]: Cell Viability - LYMP2-007 (AID 979).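 Also: cells exposed to compound for 24 h before reading; 0% = DMSO only and the negative end = 92 µM tetraoctylammonium bromide; nearly all actives have a fitted effect of over 60% in size.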 The note with it: LYMP2-007 lymphoblastoid cell viability; series mostly up to 92.2 µM. In short, it runs like this: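 Acute toxicity is scored as a concentration-dependent fall in intracellular ATP in human lymphoblastoid cells treated 24 hr at 37 C, measured by luciferase luminescence; Hill-equation modelling yields AC50.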

Assay [9] in a line: Cell Viability - LYMP2-008 (AID 980).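 Also: cells exposed to compound for 24 h at 37 °C; % is scaled to controls: 0 for no effect and ±100 for the full control effect; nearly all actives have a fitted effect of over 60% in size.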 The note with it: LYMP2-008 lymphoblastoid cell viability, qHTS; series mostly up to 92.2 µM. In short, it runs like this: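 Acute cytotoxicity is scored as concentration-dependent loss of cellular ATP in a human lymphoblastoid line after 24 hr treatment at 37 C. ATP is quantified by luciferase luminescence.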
Assay [10] can be described thus: Cell Viability - LYMP2-010 (AID 981).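 Also: cells exposed to compound for 24 hours at 37 °C; % is scaled to controls: 0 for no effect and ±100 for the full control effect; nearly all actives have a fitted effect of over 55% in size.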 Conditions: LYMP2-010 lymphoblastoid cell viability, qHTS; series mostly up to 92.2 µM. An outline of the steps:
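Acute toxicity is scored as a concentration-dependent loss of cellular ATP in human lymphoblastoid cells after 24 hr compound exposure in complete medium. Tetraoctylammonium bromide is the positive control.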

Assay [11] is described as follows: Cell Viability - LYMP2-012 (AID 982).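 Also: cellular ATP by luciferase luminescence where a drop means cytotoxicity; cells exposed to compound for one day before reading; 0% = DMSO only and full loss = 92 µM tetraoctylammonium bromide; nearly all actives have a fitted effect of over 55% in size.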 The note with it: LYMP2-012 lymphoblastoid cell viability qHTS; series mostly up to 92.2 µM.
Assay [12] can be described thus: Cell Viability - LYMP2-014 (AID 983).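 Also: cells exposed to compound for 24 h at 37 °C; plate controls were DMSO only for no effect and 92 µM tetraoctylammonium bromide for full effect; nearly all actives have a fitted effect of over 50% in size.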 Conditions: LYMP2-014 lymphoblastoid cells, viability qHTS; series mostly up to 92.2 µM. In short, it runs like this:
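Decrease in intracellular ATP after 24 hr treatment at 37 C, measured by luciferase luminescence, indicated cytotoxicity. Concentration-response data were fitted with the standard Hill equation to give AC50.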

The nature of assay [13]: Cell Viability - LYMP2-016 (AID 984).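 Also: cells exposed to compound for 24 hours at 37 °C; % is scaled to controls: 0 for no effect and ±100 for the full control effect; nearly all actives have a fitted effect of over 55% in size.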 The note with it: LYMP2-016 lymphoblastoid cell viability, qHTS; series mostly up to 92.2 µM. In short, it runs like this:
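Cells were seeded at 2500 per well and rested 5 hr before a 24 hr compound exposure at 37 C. Viability was then gauged as cellular ATP by luciferase luminescence, with AC50 values fitted to the Hill equation.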

A short description of assay [14]: Cell Viability - LYMP2-018 (AID 985).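 Also: plate controls were DMSO only for no effect and tetraoctylammonium bromide at 92 µM for full effect; nearly all actives have a fitted effect of over 50% in size.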 Conditions: LYMP2-018 lymphoblastoid cells, viability (qHTS); series mostly up to 92.2 µM. In short, it runs like this: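 Acute cytotoxicity is scored as a concentration-dependent drop in intracellular ATP after 24 hr exposure of the lymphoblastoid line in complete culture medium, measured by luciferase luminescence. Potency is expressed as AC50 from Hill modelling.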

A short description of assay [15]: Cell Viability - LYMP2-020 (AID 986).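 Also: cells exposed to compound for 24 h at 37 °C; plate controls were DMSO only for no effect and tetraoctylammonium bromide at 92 µM for full effect; nearly all actives have a fitted effect of over 55% in size.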 Conditions: series mostly up to 92.2 µM. In short, it runs like this: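 Acute cytotoxicity in a human lymphoblastoid line is scored as a concentration-dependent fall in cellular ATP after 24 hr at 37 C in complete medium. The positive control is tetraoctylammonium bromide, and potency is given as Hill-fit AC50.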
The nature of assay [16]: Cell Viability - LYMP2-022 (AID 987). Conditions: LYMP2-022 lymphoblastoid cell viability; series mostly up to 92.2 µM. In short, it runs like this:
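Acute toxicity in a human lymphoblastoid line is scored as decreased intracellular ATP after 24 hr compound treatment at 37 C. ATP is measured by CellTiter-Glo luminescence; curves are fitted with the Hill equation to give AC50.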

Assay [17] is described as follows: Cell Viability - LYMP2-024 (AID 988).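 Also: plate controls were DMSO only for no effect and 92 µM tetraoctylammonium bromide for full effect; nearly all actives have a fitted effect of over 60% in size.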 Conditions: LYMP2-024 lymphoblastoid cell viability; series mostly up to 92.2 µM. An outline of the steps: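 Acute toxicity is measured as concentration-dependent loss of intracellular ATP in a human lymphoblastoid line treated 24 hours at 37 C. Luciferase luminescence quantifies ATP; AC50 values come from standard Hill-equation modelling.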

A short description of assay [18]: Cell Viability - LYMP1-002 - Assay at 24 hr (AID 993). Also: % is scaled to controls: 0 for no effect and ±100 for the full control effect. The note with it: LYMP1-002 lymphoblastoid cells viability; series mostly up to 92.2 µM. An outline of the steps:
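qHTS, LYMP1-002 lymphoblastoid, 24 h cpd, 37 C, CellTiter-Glo ATP luminescence; AC50 via Hill eq.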

A short description of assay [19]: Cell Viability - LYMP1-002 - Assay at 40 hr (AID 994).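 Also: 0% = DMSO only and full inhibition = 92 µM tetraoctylammonium bromide; nearly all actives have a fitted effect of over 60% in size.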 The note with it: LYMP1-002 lymphoblastoid cell viability; series mostly up to 92.2 µM. In short, it runs like this: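 Viability in the human lymphoblastoid line was measured as intracellular ATP via CellTiter-Glo after 40 hr compound exposure. Tetraoctylammonium bromide served as positive control.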
[20] abbreviates: measured here: cell count channel max response.
Setting [21] is: measured here: lipid channel max response.

Chain of Alpha-galactosidase A (Homo sapiens) (P06280 whole entry, looked up): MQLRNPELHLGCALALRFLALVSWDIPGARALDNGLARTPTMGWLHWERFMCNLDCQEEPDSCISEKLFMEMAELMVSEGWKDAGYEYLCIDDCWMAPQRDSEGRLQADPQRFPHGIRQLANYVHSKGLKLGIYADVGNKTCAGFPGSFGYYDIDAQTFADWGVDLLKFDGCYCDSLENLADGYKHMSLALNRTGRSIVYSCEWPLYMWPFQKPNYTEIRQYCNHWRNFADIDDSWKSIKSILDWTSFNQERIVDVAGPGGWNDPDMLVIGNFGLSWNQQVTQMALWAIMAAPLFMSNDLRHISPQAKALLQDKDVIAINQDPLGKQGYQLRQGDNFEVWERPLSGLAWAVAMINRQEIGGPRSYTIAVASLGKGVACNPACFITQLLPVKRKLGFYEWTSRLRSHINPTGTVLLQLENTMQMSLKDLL
Chain of DNA repair nuclease/redox regulator APEX1 (Homo sapiens) (P27695 whole entry, looked up): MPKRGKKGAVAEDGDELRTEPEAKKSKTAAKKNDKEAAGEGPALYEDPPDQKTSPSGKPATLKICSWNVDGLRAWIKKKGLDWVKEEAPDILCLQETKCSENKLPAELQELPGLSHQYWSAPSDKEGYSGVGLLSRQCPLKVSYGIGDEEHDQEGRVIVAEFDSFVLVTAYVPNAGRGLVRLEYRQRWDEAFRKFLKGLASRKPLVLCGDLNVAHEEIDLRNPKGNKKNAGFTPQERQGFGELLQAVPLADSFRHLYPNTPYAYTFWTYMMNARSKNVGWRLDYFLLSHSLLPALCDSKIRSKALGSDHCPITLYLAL

For the compound `Cc1cc(=O)oc2cc(O)ccc12`, the activity change, negative = inhibition in assay [1] (at 25.7 µM (top of the series)) was 0.949% (inactive). Further, the max response in assay [1] (setting [20]) was -7.84%; in [1] (setting [21]) it was -11.2%.
Regarding `O=C(O)c1cccnc1Nc1cccc(C(F)(F)F)c1`, the call in assay [2], in assay [3] and in assay [6] was inactive. Also, the activity change, negative = inhibition in assay [1] (at 25.7 µM (top of the series)) is 2.12% (inactive); in [1] (at 57.5 µM (top of the series)), 2.96% (inactive). Moreover, the max response was -6.57% and 55.9% in [1] (setting [20]); -3.91% and 60.1% in [1] (setting [21]). Moreover, the Potency result in assay [4], in assay [5] and in assay [7] was “inactive” each time.
For the compound `COc1c2occc2cc2ccc(=O)oc12`, the Potency entry in assay [8], in assay [9], in assay [10], in assay [11], in [12] and in assay [13] was “inactive” in each case. The Potency result in assay [14], in assay [15], in assay [16], in assay [17], in assay [18] and in assay [19] was “inactive” in each case. For the same compound, the activity change, negative = inhibition in [1] (at 25.7 µM (top of the series)) is 2.64% (inactive). Besides, the max response was -4.25% in assay [1] (setting [20]) and 1.14% in assay [1] (setting [21]).
On to `COc1ccccc1N1CCN(CCN(C(=O)C2CCCCC2)c2ccccn2)CC1`, for which the result in assay [2] and in [3] was inactive. Besides, the Potency entry in assay [4] and in assay [5] was “inactive” in each case. The Potency in [7] was 2240 nM (active).
For the compound `O=C(c1ccccc1)c1ccc2n1CCC2C(=O)O` (configuration not stated), the activity change, negative = inhibition in assay [1] (at 57.5 µM (top of the series)) was 6.17% (inactive). Also, the max response came to 4.19% in assay [1] (setting [20]) and 13.3% in assay [1] (setting [21]). Besides, the Potency result in assay [4], in assay [5] and in assay [7] was “inactive” each time. For the same compound, the compound was called inactive in assay [6].
For the compound `O=c1cc(N2CCOCC2)oc2c(-c3ccccc3)cccc12`, the call in assay [2], in assay [3] and in [6] was inactive. The Potency entry in [4] and in assay [5] was “inactive” each time.
Consider `CC(=O)Nc1ccc(O)cc1`, for which the Potency entry in [8], in assay [9], in [10], in assay [11], in assay [12] and in assay [13] was “inactive” each time. Moreover, the Potency entry in [14], in assay [15], in assay [16], in assay [17], in [18] and in assay [19] was “inactive” throughout. The activity change, negative = inhibition is -2.03% (inactive) in assay [1] (at 25.7 µM (top of the series)); -1.72% (inactive) and 6.64% (inactive) in assay [1] (at 57.5 µM (top of the series)). In addition, the max response was -12.5% and -9.7% and 2.35% in [1] (setting [20]); -12.8% and -10.2% and 7.7% in [1] (setting [21]).
In the case of `COC(=O)[C@H](Cc1ccccc1)NC(=O)[C@@H](N)CC(=O)O` (H-Asp-Phe-OMe), the Potency result in assay [8], in assay [9], in assay [10], in assay [11], in [12] and in assay [13] was “inactive” each time. Also, the Potency entry in assay [14], in assay [15], in assay [16], in [17], in assay [18] and in assay [19] was “inactive” each time.
Take `NS(=O)(=O)c1cc(C(=O)O)c(NCc2ccco2)cc1Cl`: the Potency entry in assay [8], in assay [9], in assay [10], in assay [11], in assay [12] and in assay [13] was “inactive” in each case. In addition, the Potency entry in assay [14], in assay [15], in assay [16], in assay [17], in assay [18] and in [19] was “inactive” throughout. Besides, the activity change, negative = inhibition in [1] (at 25.7 µM (top of the series)) is 1.95% (inactive). Further, the max response in [1] (setting [20]) is -6.97%; in assay [1] (setting [21]) it was -4.2%.
In the case of `O=C(O)c1cc(=O)c2c(OCC(O)COc3cccc4oc(C(=O)O)cc(=O)c34)cccc2o1`, the results for the activity change, negative = inhibition in assay [1] (at 25.7 µM (top of the series)) and in [1] (at 57.5 µM (top of the series)) were -2.11% (inactive) and 11.5% (inactive), respectively. For the same compound, the max response in assay [1] (setting [20]) was 9.46% and 18.8%; in [1] (setting [21]), 8.64% and 34.9%.
